Assay outcomes as filed in PubChem.
TDP1 cell CPT: DT40-hTDP1 cell growth loss with CPT; chicken DT40 Tdp1-/-;hTDP1 cells + 20 nM CPT, ATP luminescence, 48 h; AID 686979; Potency, µM (series often up to 46.2 µM), hits mostly inhibitors; actives 12% (n = 420,000); also: nearly all actives have a fitted effect of over 55% in size
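Chicken DT40 Tdp1-/- cells complemented with human TDP1, 400 cells/well, exposed to compounds plus 20 nM camptothecin for at least 48 h at 37 C; viability read as ATP content by CellTiter-Glo luminescence.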
DT40 TDP1 no CPT: qHTS for Inhibitors of human tyrosyl-DNA phosphodiesterase 1 (TDP1): qHTS in cells in absence of CPT. DT40 Tdp1-/- hTDP1 cells, no CPT, ATP luminescence, 48 h. Potency, µM (top dose mostly 46.2 µM), most hits filed as inhibitors. actives 15% (n = 420,000); also: nearly all actives have a fitted effect of over 55% in size
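Cells were dispensed at 400 per well, compounds added by pin tool, plates incubated ≥48 hr at 37 °C, then CellTiter-Glo added for 30 min at room temperature before luminescence reading. Line: DT40 Tdp1-/- complemented with hTDP1; camptothecin omitted.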
HT1080-NT tox: kills 2HG-producing HT-1080-NT fibrosarcoma cells | HT-1080-NT fibrosarcoma viability, CellTiter-Glo ATP luminescence, 48 h | actives 1.6% (n = 360,000) | Potency, µM (series often up to 46.1 µM), usual class: cytotoxic | AID 686970;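 also: NT is the 2HG producing partner of a matched IDH1 knockdown line; nearly all actives have a fitted effect of over 55% in size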
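Toxicity toward the 2HG-producing NT line was scored as %Activity, normalised to DMSO and no-cell wells, from CellTiter-Glo luminescence after 48 hours' treatment.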
HT1080 IDH1KD tx: kills HT-1080 cells with IDH1 knockdown. actives 2% (n = 360,000). AID 686971. Potency, µM (highest dose often 46.1 µM), usual class: cytotoxic. HT-1080 IDH1 knockdown viability, ATP luminescence, 48 h
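Assay cells: HT-1080 with IDH1 knockdown, 750 per well, RPMI/5% FBS. Exposure: 48 h at 37 °C following 2 h pre-incubation. Read: CellTiter-Glo luminescence; fitted concentration-response, curve class assigned.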
KB-3-1 cytotox: kills parental KB-3-1 adenocarcinoma cells | Potency, µM (top dose mostly 46.1 µM), usual class: cytotoxic | KB-3-1 viability, CellTiter-Glo ATP luminescence, 72 h | actives 1.4% (n = 400,000); also: nearly all actives have a fitted effect of over 60% in size
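Viability of parental KB-3-1 cells, measured by CellTiter-Glo luminescence, followed a 72 h incubation at 37 °C with pinned compounds in phenol-red-free DMEM containing 10% FBS.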
KB-V1 cytotox: KB-V1 MDR subline cytotoxicity | Potency, µM (doses to about 46.1 µM), actives largely listed as cytotoxic | actives 3.4% (n = 400,000) | KB-V1 MDR cells viability, CellTiter-Glo, 72 h; also: nearly all actives have a fitted effect of over 60% in size
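Cells of the MDR subline KB-V1 are plated, dosed with compound at multiple concentrations, and incubated 72 h at 37 degrees C; CellTiter-Glo is then added and luminescence read after 10 min.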
A number is an active result; [ ] = another dose, or the depositor's remark. Hits are enriched below; roughly 19% of the tested compounds scored in any of these assays. Calls follow the shape of the dose curve; as a rule, active = well fitted curve in the direction sought with a large enough effect; inconclusive = small, poorly fitted or top-dose-only effect, or another doubt; inactive = no such curve, though single readings can be large; an effect the other way counts as inactive or inconclusive.

NC(=O)c1cccc(-c2ccnc3c2CC(C(=O)Nc2ccc(Cl)cc2)O3)c1 (stereo unspecified) was read as TDP1 cell CPT 23µM, DT40 TDP1 no CPT 13µM, HT1080-NT tox inconclusive, HT1080 IDH1KD tx inconclusive, KB-3-1 cytotox inactive and KB-V1 cytotox inactive.
Screening COc1ccc(/C=N/Nc2nc3ccccc3[nH]2)cc1OC returned TDP1 cell CPT inconclusive, DT40 TDP1 no CPT inconclusive, HT1080-NT tox inactive, HT1080 IDH1KD tx inactive, KB-3-1 cytotox inactive and KB-V1 cytotox inconclusive.
CC(C)(C)c1cc(C(=O)NNC(=O)Nc2cccc(Cl)c2)n(Cc2ccccc2)n1 was read as TDP1 cell CPT inconclusive, DT40 TDP1 no CPT inconclusive, HT1080-NT tox inactive, HT1080 IDH1KD tx inactive, KB-3-1 cytotox inactive and KB-V1 cytotox inactive.
`CC1=CC(=O)N(c2cccc3c(N4C(=O)C=C(C)C4=O)cccc23)C1=O` gave TDP1 cell CPT 1.8µM, DT40 TDP1 no CPT 2.9µM, HT1080-NT tox inactive, HT1080 IDH1KD tx 26µM, KB-3-1 cytotox inconclusive and KB-V1 cytotox inactive.
`Cc1ccc(S(=O)(=O)c2cn(CC(=O)Nc3ccc(F)cc3)c3cc4c(cc3c2=O)OCO4)cc1` gave TDP1 cell CPT inactive, DT40 TDP1 no CPT inactive, KB-3-1 cytotox inactive and KB-V1 cytotox inactive.
CCCn1c(=O)c2c(nc3n2CCS3)n(C)c1=O was read as TDP1 cell CPT inactive, DT40 TDP1 no CPT inactive, HT1080-NT tox inactive, HT1080 IDH1KD tx inactive, KB-3-1 cytotox inactive and KB-V1 cytotox inactive.
`CCN(CC)S(=O)(=O)c1ccc(C(=O)N2CCN=C2SCc2cccnc2)cc1` gave TDP1 cell CPT inactive, DT40 TDP1 no CPT inactive, HT1080-NT tox inactive, HT1080 IDH1KD tx inactive, KB-3-1 cytotox inactive and KB-V1 cytotox inconclusive.
For O=C(C1CCC(=O)N(C2CCCC2)C1)N1CCN(Cc2cccc(F)c2)CC1 (stereo unspecified) the results were TDP1 cell CPT inactive, DT40 TDP1 no CPT inactive, HT1080-NT tox inactive, HT1080 IDH1KD tx inactive, KB-3-1 cytotox inactive and KB-V1 cytotox inconclusive.
Screening O=C(NC1CCCCCCC1)c1cc(-c2ccccn2)nc2ccccc12 returned TDP1 cell CPT inconclusive, DT40 TDP1 no CPT 18µM, HT1080-NT tox inactive, HT1080 IDH1KD tx inactive, KB-3-1 cytotox inactive and KB-V1 cytotox inactive.
CC(CNC(=O)c1ccc(CSc2nc3ccncc3n2Cc2cccc(F)c2)cc1)c1ccccc1 (stereo unspecified) was read as TDP1 cell CPT 23.1µM, DT40 TDP1 no CPT inconclusive, KB-3-1 cytotox inactive and KB-V1 cytotox inactive.
COc1ccc(OC)c(C(O)c2ncc(-c3ccccc3Cl)[nH]2)c1 (stereo unspecified) was read as TDP1 cell CPT inactive, DT40 TDP1 no CPT inactive, HT1080-NT tox inactive, HT1080 IDH1KD tx inactive, KB-3-1 cytotox inactive and KB-V1 cytotox inactive.
Cc1cn2c(=O)c(S(=O)(=O)Nc3ccc(OC(F)(F)F)cc3)c(C)nc2s1 was read as TDP1 cell CPT 21µM, DT40 TDP1 no CPT 23µM, KB-3-1 cytotox inactive and KB-V1 cytotox inactive.
`CCc1nc2n(n1)C(O)c1cc([N+](=O)[O-])ccc1S2` (stereo unspecified) gave TDP1 cell CPT inactive, DT40 TDP1 no CPT inactive, HT1080-NT tox inactive, HT1080 IDH1KD tx inactive, KB-3-1 cytotox inactive and KB-V1 cytotox inconclusive.
For CCOC(=O)c1cnc(SC2CCc3ccccc3C2=O)nc1N (stereo unspecified) the results were TDP1 cell CPT inconclusive, DT40 TDP1 no CPT inactive, HT1080-NT tox inactive, HT1080 IDH1KD tx inconclusive, KB-3-1 cytotox inactive and KB-V1 cytotox inactive.
`CC(=O)/C(C#N)=C1\NC(=O)C(Cc2ccccc2Cl)S1` (stereo unspecified) gave TDP1 cell CPT inconclusive, DT40 TDP1 no CPT inconclusive, HT1080-NT tox inactive, HT1080 IDH1KD tx 3.7µM, KB-3-1 cytotox 3.3µM and KB-V1 cytotox inconclusive.
For NC1=NC(=O)/C(=C/c2cn(CCC(=O)O)nc2-c2ccc(Cl)cc2)S1 the results were TDP1 cell CPT inactive, DT40 TDP1 no CPT inactive, HT1080-NT tox inactive, HT1080 IDH1KD tx inactive, KB-3-1 cytotox inactive and KB-V1 cytotox inactive.
Cc1cccc(N=C2C(=O)Nc3c(Cl)cccc32)c1 was read as TDP1 cell CPT inconclusive, DT40 TDP1 no CPT 29µM, HT1080-NT tox inactive, HT1080 IDH1KD tx inactive, KB-3-1 cytotox inactive and KB-V1 cytotox inconclusive.
Screening COc1ccccc1CCNC(=O)C(C)n1nc(C)c2c(C)n(-c3ccccc3)nc2c1=O (stereo unspecified) returned TDP1 cell CPT inactive, DT40 TDP1 no CPT inactive, HT1080-NT tox inactive, HT1080 IDH1KD tx inactive, KB-3-1 cytotox inactive and KB-V1 cytotox inactive.
Fc1ccc(NC(=S)Nc2cccc3ccccc23)cc1F was read as TDP1 cell CPT inconclusive, DT40 TDP1 no CPT 16µM, HT1080-NT tox inactive, HT1080 IDH1KD tx inactive, KB-3-1 cytotox inactive and KB-V1 cytotox inactive.
`COc1ccccc1N1CCN(C(=O)c2cc(C(C)(C)C)oc2C)CC1` gave TDP1 cell CPT inconclusive, DT40 TDP1 no CPT 20.6µM, HT1080-NT tox inactive, HT1080 IDH1KD tx inactive, KB-3-1 cytotox inactive and KB-V1 cytotox inactive.
For CCS(=O)(=O)c1nc(S(=O)(=O)c2ccc(C)cc2)c(NC(C)c2ccccc2)s1 (stereo unspecified) the results were TDP1 cell CPT inconclusive, DT40 TDP1 no CPT inconclusive, KB-3-1 cytotox inactive and KB-V1 cytotox inactive.
Screening c1ccc2c(c1)OCC(c1csc3ncnc(N4CCCC4)c13)O2 (stereo unspecified) returned TDP1 cell CPT 14.6µM, DT40 TDP1 no CPT 10.3µM, HT1080-NT tox inactive, HT1080 IDH1KD tx inactive, KB-3-1 cytotox inconclusive and KB-V1 cytotox 13µM.
For O=C1c2ccccc2C(Nc2cccnc2)N1Cc1ccccc1 (stereo unspecified) the results were TDP1 cell CPT inactive, DT40 TDP1 no CPT inactive, HT1080-NT tox inactive, HT1080 IDH1KD tx inactive, KB-3-1 cytotox inactive and KB-V1 cytotox inactive.
For CCOC(=O)Cn1c(CN2CCc3ccccc3C2)nc2c1c(=O)n(C)c(=O)n2C the results were TDP1 cell CPT 4.11µM, DT40 TDP1 no CPT 4.61µM, HT1080-NT tox inactive, HT1080 IDH1KD tx inactive, KB-3-1 cytotox inactive and KB-V1 cytotox inactive.
Screening CCn1c(SCc2nc(-c3ccc(Cl)cc3)no2)nnc1-c1ccco1 returned TDP1 cell CPT inconclusive, DT40 TDP1 no CPT 21µM, HT1080-NT tox inactive, HT1080 IDH1KD tx inconclusive, KB-3-1 cytotox inactive and KB-V1 cytotox inconclusive.
`COCCN(C(=O)CSc1ncc(C(F)(F)F)cc1Cl)c1c(N)n(Cc2ccccc2)c(=O)[nH]c1=O` gave TDP1 cell CPT inactive, DT40 TDP1 no CPT inactive, HT1080-NT tox inactive, HT1080 IDH1KD tx inactive, KB-3-1 cytotox inactive and KB-V1 cytotox inactive.
For Clc1cccc(OCCN2CCN(CCOc3cccc(Cl)c3)CC2)c1 the results were TDP1 cell CPT 2.9µM, DT40 TDP1 no CPT 2.3µM, HT1080-NT tox inconclusive, HT1080 IDH1KD tx inconclusive, KB-3-1 cytotox 16µM and KB-V1 cytotox inactive.
Cc1ccc(-c2nc(-c3cc4cc(Cl)ccc4oc3=O)sc2C)cc1 was read as TDP1 cell CPT inactive, DT40 TDP1 no CPT inconclusive, KB-3-1 cytotox inconclusive and KB-V1 cytotox inactive.
For COc1ccc(-c2nc(-c3ccccc3)c(-c3cc([N+](=O)[O-])ccc3C)[nH]2)cc1OC the results were TDP1 cell CPT 23µM, DT40 TDP1 no CPT 18µM, HT1080-NT tox inactive, HT1080 IDH1KD tx inactive, KB-3-1 cytotox inconclusive and KB-V1 cytotox inactive.
